This is a sample that favours compounds with a hit; in the whole collection about 21% have one here.
CHX counter = affects cycloheximide protein synthesis inhibition readout, counter-screen | cell reporter, cycloheximide protein synthesis inhibition counterscreen | max response, % | 300,000 compounds, 12% hits; in the data active = max response mostly above about 13%, no sharp cut-off; inactive = mostly below about 14%; note: read at 38.3 µM for the half of the compounds with a filed dose; 0% is about no effect
Pf growth 96h = P. falciparum growth inhibition at 96 hours; P. falciparum luciferase reporter growth, 96 h; AID 504834; 320,000 compounds, 6.9% hits; Potency, µM (series often up to 28.7 µM), for inactives: at the highest dose activity change, negative = inhibition, most hits filed as inhibitors; note: potency is the fitted concentration of half-maximal effect; % is set by controls: 0 for no effect and ±100 for the full control effect
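P. falciparum expressing integrated firefly luciferase grown in erythrocytes (2% hematocrit, 0.05% parasitemia final) with compounds for 96 hours at 37 C, 5% CO2. Growth inhibition read as loss of luminescence after adding luciferase detection reagent.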
Pf growth 48h = P. falciparum growth inhibition at 48 hours (one generation) | P. falciparum luciferase growth in erythrocytes, 48 h | Potency, µM (titrated, usually from 28.7 µM), without a hit: at the highest dose activity change, negative = inhibition, actives largely listed as inhibitors | 310,000 compounds, 5.9% hits; note: potency is the fitted concentration of half-maximal effect; % is set by controls: 0 for no effect and ±100 for the full control effect
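Luciferase-expressing P. falciparum in infected erythrocytes (2% hematocrit, 0.1% parasitemia final) in RPMI 1640/0.5% Albumax were exposed to compound for 48 hours at 37 C, 5% CO2; growth read as luminescence.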
Shiga toxin inh = blocks Shiga toxin action in Vero cells | Vero cells, Shiga toxin protein synthesis inhibition reporter | inhibition, % at 38.7 µM | 290,000 compounds, 9.2% hits; in the data active = inhibition mostly above about 28%, no sharp cut-off; inactive = mostly below about 43%; note: 0% is about no effect
Numbers without * were called inactive; i = inactive; ? = inconclusive; / = no result given. Unless noted, calls come from the whole dose curve; as a rule, active = well fitted inhibition curve with a large enough effect; inconclusive = small, poorly fitted or top-dose-only effect, or another doubt; inactive = no such curve, though single readings can be large or run the other way.

SMILES	CHX counter	Pf growth 96h	Pf growth 48h	Shiga toxin inh
COc1cc(NC(=O)c2cc3ccccc3cc2OC)ccc1NC(=O)c1cccs1	1.0	0.6%	-4.4%	-2.5
O=C(CN1C(=O)NC2(CCCCC2)C1=O)Oc1ccc2ccc(=O)oc2c1	/	15.7%	25.9%	/
CC[C@H](C)[C@H](NC(=O)[C@@H](NC(=O)[C@@H](NC(=O)[C@H](CCC(=O)O)NC(=O)[C@H](CCC(=O)O)NC(=O)[C@H](CCC(=O)O)NC(=O)[C@H](C)NC(=O)[C@@H](N)CC(C)C)C(C)C)C(C)C)C(=O)N[C@@H](CCCNC(=N)N)C(=O)N[C@@H](CO)C(=O)N[C@@H](C)C(=O)N[C@@H](CC(N)=O)C(=O)N[C@@H](Cc1ccccc1)C(=O)N[C@H](C(=O)N[C@@H](CC(=O)O)C(=O)N[C@@H](CC(N)=O)C(=O)O)[C@@H](C)O	-1.6	/	/	-2.0
CCN(C(C)=O)c1ccc(Oc2nc(OC)cc(OC)n2)cc1	21.0	-7.9%	22.2%	1.5
O=C(NCc1ccccc1)c1cccc(Br)n1	11.8	1.1%	3.6%	5.8
CCCCn1c(-c2sccc2C)n[nH]c1=S	-2.8	47.6%	0.2%	-9.5
CC[C@@H](C(=O)[C@@H](C)[C@@H](O)[C@H](C)CCc1ccc(C)c(O)c1C(=O)O)C1O[C@](CC)(C2CC[C@](O)(CC)[C@H](C)O2)C[C@@H]1C (stereo partly specified)	-2.1	/	/	15.1
O=C(CCn1c(=S)oc2ccccc21)NCCC1=CCCCC1	0.5	1.6%	-31.1%	-4.5
CC1=C(C(=O)N2CCOCC2)C(c2ccccc2F)NC(=O)N1 (stereo unspecified)	5.2	5.8%	0.5%	-6.3
Cc1oc(C(C)(C)C)cc1C(=O)N1CCN(C(c2ccccc2)c2ccccc2)CC1	-1.9	11.7µM*	5.86µM*	-2.3
CNC(=S)N/N=C(\C)c1ccccc1	7.0	?	53.9%	74.9
O=C1NC(=Nc2ccc(F)cc2)SC1Cc1ccc(F)cc1 (stereo unspecified)	2.0	8.28µM*	9.28µM*	11.5
Cc1cccc(N2N=C(C(=O)Nc3ccc(Cl)c(S(=O)(=O)N4CCOCC4)c3)CCC2=O)c1	/	?	11.7µM*	/
CCc1ccc(NC(=S)N2CCCC2)cc1	36.4*	-18.4%	111.2%	78.2*
COc1cc(/C=N/NC(=O)c2cc(C3CC3)[nH]n2)cc(OC)c1OC	-2.8	-13.2%	-10.1%	-7.3
C=CCc1cccc(C=Nc2cc(Br)ccc2O)c1O	5.8	11.7µM*	?	22.1
C/C(=N\NC(=O)c1cc(C(C)C)[nH]n1)c1ccco1	66.7*	-16.6%	166.2%	138.3*
Cc1ccc([N+](=O)[O-])cc1N/C=C/C(=O)c1ccco1	64.7*	63.5%	32.5%	124.5*
CCOc1ccc(-c2nnn(CC(=O)NCc3ccco3)n2)cc1OCC	-2.2	i	-28.2%	-1.3
CCC(C(=O)NC1CCCC1)N(C(=O)Cn1nnc(-c2ccc(C)o2)n1)c1cnc2ccccc2c1 (stereo unspecified)	-2.0	?	?	27.0
C/C(=N\S(=O)(=O)c1ccc(C)cc1)NC(=S)Nc1ccc(C)cc1	40.5*	90.6%	i	118.1*
CCc1ccc(-c2cc(C)no2)cc1S(=O)(=O)N1CCN(c2ccc(F)cc2)CC1	-4.9	?	13.1µM*	7.0
CCOc1cccc(C(=O)NC(=S)Nc2ccc3c(c2)OCCO3)c1	61.4*	13.0%	81.0%	113.5*
CCN(CC)C(=O)c1ccc(COc2ccccc2Cl)cc1	19.5	-5.2%	/	48.1*
O=C(O)c1ccc(COc2ccccc2Cl)cc1	28.5*	/	-3.1%	145.2*
SMILES	CHX counter	Pf growth 96h	Pf growth 48h	Shiga toxin inh
CCCCN(C)CCNC(=O)c1cc2c(-c3cccc(OC)c3)nn(C)c2s1	-3.5	-19.2%	1.47µM*	-6.0
NC(=O)c1ccccc1NCC(=O)c1ccc(Cl)cc1	10.6	?	/	21.4
Cc1cc(NC(=O)CSc2nc3ccc(Cl)cc3[nH]2)no1	-0.8	-4.2%	/	-19.3
O=C(Nc1nc2ccccc2[nH]1)c1ccccc1OC(F)F	24.0	200.0%	129.4%	38.4
COc1c(/C=N/NC(=O)c2ccncc2)c(CCN(C)C(C)=O)cc2c1OCO2	1.1	0.0%	29.1%	7.3
O=C(CCN1C(=O)/C(=C/c2ccccc2Cl)SC1=S)NCCCN1CCOCC1	8.8	13.1µM*	?	4.6
CC(NC(=O)C1CCCN1S(=O)(=O)c1ccccc1)c1ccccc1 (stereo unspecified)	3.4	2.4%	-4.4%	-5.2
Cc1nnsc1S(=O)c1ccccc1Cl (stereo unspecified)	-4.2	?	?	-5.4
CN(c1ccccc1)S(=O)(=O)c1ccc2c(c1)oc(=O)n2C	-2.5	8.4%	12.3%	/
c1ccc2c(-c3nnc(SCc4cn5ccccc5n4)o3)c[nH]c2c1	7.4	11.7µM*	/	14.5
COc1ccc(/C=C/C(=O)O)cc1	4.7	6.5%	2.4%	21.4
CCCCCC(O)(c1ccc(OCC)cc1)C(CN1CCOCC1)c1ccccc1 (stereo unspecified)	0.3	?	2.08µM*	-3.0
O=C(O)c1cc(N/N=C/c2ccc3c(c2)OCCO3)ccc1Cl	109.2*	480.9%	277.0%	116.0*
Oc1ccc(N2CCN(Cc3c(-c4ccccc4)nc4ccccn34)CC2)cc1	0.2	?	?	0.3
O=C1C(Cl)=C(NCCN2CCOCC2)C(=O)c2ncccc21	-21.5	/	/	-28.5
O=C1CS/C(=N/N=C/c2ccccc2)N1c1ccc(O)cc1	-0.7	1.65µM*	14.4%	7.2
Cc1nc2ccccc2nc1OCC(=O)Nc1cc(C(F)(F)F)ccc1N1CCOCC1	-2.0	5.6%	11.7µM*	-15.8
COc1ccc(OC)c(C2Nc3nc4ccccc4n3C(C)=C2C(=O)Nc2ccc(C)cc2C)c1 (stereo unspecified)	16.8	/	7.38µM*	-22.2
O=C(Nc1ccc(OCC(F)(F)C(F)F)c(C(F)(F)F)c1)c1ccccc1O	20.7*	3.7µM*	2.08µM*	52.1*
CSc1ccc(N2C(=O)NC3(CCCCC3)C2=O)cc1	18.2*	19.2%	/	26.0
COc1ccc2[nH]c3c(c2c1)CCNC3C (stereo unspecified)	-0.9	9.28µM*	4.0%	-5.1
CCC/C=N/NC(=O)CNC(=O)c1ccccc1Cl	5.2	5.7%	38.6%	4.8
COc1ccc(/C=C/C(=O)N2CCCc3ccccc32)c(OC)c1	14.0*	?	?	46.6
CN(C(=O)c1ccco1)c1nc(-c2ccc(Cl)cc2)cs1	25.3*	6.57µM*	119.0%	22.5
CCOC(=O)CCSc1nc(C)c2ccccc2n1	18.3*	12.2%	55.9%	57.4*
SMILES	CHX counter	Pf growth 96h	Pf growth 48h	Shiga toxin inh
O=C1c2ccccc2C(Nc2ccc(F)c(Cl)c2)N1c1ccccn1 (stereo unspecified)	-10.5	4.65µM*	/	-14.3
COC(=O)Nc1nnc(/C=C/c2ccc(OC)cc2)s1	57.7*	52.7%	120.6%	96.1*
O=C(Nc1ccc(C(=O)OC[C@@H]2CCCN3CCCC[C@H]23)cc1)c1cccc(Br)c1	-2.7	2.62µM*	1.85µM*	1.6
Cc1ccc(Cn2ncc(Cl)c(Cl)c2=O)cc1	10.9	?	-2.2%	37.6
CCC(=O)Nc1nc2ccc(NC(C)=O)cc2s1	33.1*	50.6%	129.2%	47.4
COC(=O)c1c(Cl)c2n3ccccc3c(C)c(-c3ccccc3)c-2c1C(=O)OC	-2.9	10.4µM*	?	-4.1
COc1ccc(NC(=O)CN(C)C(=O)Cc2n[nH]c(=O)c3ccccc23)cc1	/	25.9%	-26.9%	/

From PubChem BioAssay
